Hits are enriched below; roughly 19% of the tested compounds scored in any of these assays.
KB-3-1 tox = kills parental KB-3-1 adenocarcinoma cells; KB-3-1 viability, CellTiter-Glo ATP luminescence, 72 h; Potency, µM (top dose mostly 46.1 µM), actives largely listed as cytotoxic; hit rate 1.4% among 400,000; AID 1347075; further: nearly all actives have a fitted effect of over 60% in size
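KB-3-1 parental drug-naive adenocarcinoma cells in DMEM/10% FBS, incubated 72 h at 37 C with pin-transferred compounds across a concentration series. Viability by CellTiter-Glo luminescence; concentration-response curves fitted after normalization.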
HT1080-NT tox = kills 2HG-producing HT-1080-NT fibrosarcoma cells. HT-1080-NT fibrosarcoma viability, CellTiter-Glo ATP luminescence, 48 h. Potency, µM (highest dose often 46.1 µM), inactives show at the highest dose activity, negative = less viability, actives largely listed as cytotoxic. hit rate 1.6% among 360,000;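 further: NT is the 2HG producing partner of a matched IDH1 knockdown line; 0% = DMSO-treated cells and -100% = media-only wells without cells; nearly all actives have a fitted effect of over 55% in size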
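HT-1080-NT fibrosarcoma cells (2HG-overproducing), 750 cells/well in RPMI with 5% FBS, dosed after 2 h and incubated 48 h at 37C. CellTiter-Glo luminescence normalized to DMSO and no-cell wells; concentration-response curves fitted and classed.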
KB-V1 cytotox = kills drug-selected multidrug resistant KB-V1 cells | KB-V1 MDR cells viability, CellTiter-Glo, 72 h | Potency, µM (series often up to 46.1 µM), actives largely listed as cytotoxic | hit rate 3.4% among 400,000; further: nearly all actives have a fitted effect of over 60% in size
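Cells of the MDR subline KB-V1 are plated, dosed with compound at multiple concentrations, and incubated 72 h at 37 degrees C; CellTiter-Glo is then added and luminescence read after 10 min.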
HT1080 IDH1KD tx = HT-1080 IDH1 knockdown cell toxicity (counter line). HT-1080 IDH1 knockdown viability, ATP luminescence, 48 h. Potency, µM (titrated, usually from 46.1 µM), inactives show at the highest dose activity, negative = toxicity, usual class: cytotoxic. hit rate 2% among 360,000;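 further: 0% = DMSO wells and -100% = cell-free medium wells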
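CellTiter-Glo luminescence after 48 h compound exposure at 37 degrees C of IDH1-knockdown HT-1080 cells in 5% FBS RPMI. %Activity scaled between DMSO wells and cell-free media wells, with curves fitted and assigned curve classes.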
TDP1 cell CPT = growth inhibition of DT40 Tdp1-/-;hTDP1 cells with camptothecin (screen for TDP1 inhibitors); chicken DT40 Tdp1-/-;hTDP1 cells + 20 nM CPT, ATP luminescence, 48 h; Potency, µM (top dose mostly 46.2 µM), without a hit: at the top dose activity change, negative = growth inhibition, hits mostly inhibitors; hit rate 12% among 420,000; further: nearly all actives have a fitted effect of over 55% in size
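Chicken DT40 Tdp1-/- cells stably complemented with human TDP1 were seeded at 400 cells/well in medium containing 20 nM camptothecin, exposed to pin-transferred compounds, and grown at 37 °C for at least 48 hr. Viability was read as ATP luminescence.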
TDP1 cell noCPT = qHTS for Inhibitors of human tyrosyl-DNA phosphodiesterase 1 (TDP1): qHTS in cells in absence of CPT; DT40 Tdp1-/- hTDP1 cells, no CPT, ATP luminescence, 48 h; Potency, µM (titrated, usually from 46.2 µM), for the others: top-dose activity change, negative = growth inhibition, usual class: inhibitors; hit rate 15% among 420,000; AID 686978, 2013; further: nearly all actives have a fitted effect of over 55% in size
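Chicken DT40 Tdp1-/- cells complemented with human TDP1, screened without camptothecin (DMSO vehicle only), 400 cells/well. Compounds pin-transferred, cells incubated at 37 °C for at least 48 hr. Growth read as ATP-dependent luminescence (CellTiter-Glo, 30 min at RT).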
Active calls of the source: *; i = inactive; ? = inconclusive; / = no result given; [ ] = another dose, or the depositor's remark. The call rests on the fitted dose curve; in most records, active means well fitted curve in the direction sought with a large enough effect; inconclusive means small, poorly fitted or top-dose-only effect, or another doubt; inactive means no such curve, though single readings can be large; an effect the other way counts as inactive or inconclusive. Unless noted, on the % scale 0 is the no-effect control and ±100 the full control effect; potency means the concentration at half of the fitted maximal effect.

SMILES	KB-3-1 tox	HT1080-NT tox	KB-V1 cytotox	HT1080 IDH1KD tx	TDP1 cell CPT	TDP1 cell noCPT
COc1cccc(CN2CCN(C(=O)c3cc(-c4cccnc4)nc4ccc(C)cc34)CC2)c1	i	-18.4%	23.1µM*	-11.8%	23.1µM*	11.6µM*
COc1ccc2c(CNC3CCCCCC3)c(C(=O)O)n(Cc3ccc(C)cc3)c2c1	i	/	i	/	25.9µM*	?
COc1ccc(-c2ccc(N3C(c4ccsc4)=Cc4ccc(F)cc4C3c3c[nH]c4ccccc34)cc2)cc1 (stereo not drawn)	?	?	i	?	?	18.4µM*
CCN(c1ccccc1)S(=O)(=O)c1ccc2c(c1)CCCN2C(C)=O	i	0.2%	?	0.7%	-26.8%	?
Cc1ccc(NC(=O)Cn2c(=O)ccc3cc(S(=O)(=O)N4CCC(C)CC4)ccc32)c(C)c1	i	/	i	/	?	23.1µM*
Cc1cccc(C)c1NC(=O)C(c1ccc(C#N)cc1)n1c(=O)c(-c2ccccc2)nc2ccccc21 (stereo not drawn)	i	-13.8%	i	-10.8%	-4.6%	?
COc1cc(/C=C2\SC(=O)N(CCNC(=O)c3c(C)noc3C)C2=O)cc(OC)c1OC	i	-3.5%	i	-2.8%	?	16.4µM*
CCCCNC(=O)C1(C)CCN1C(=O)c1cccc(OC(C)=O)c1C (stereo not drawn)	i	?	i	28.1%	4.3%	4.8%
O=C(/C=C/c1ccccc1O)c1ccc(Cl)cc1	i	-9.3%	i	-23.3%	20.6µM*	23.1µM*
COc1ccc(C(=O)Oc2c(C)occc2=O)cc1OC	i	-4.3%	?	-2.5%	4.5%	-3.2%
Cn1nc(-c2ccccc2)nc1-c1ccccc1	i	-4.1%	i	-3.5%	?	-27.4%
COc1cc(C(=O)Nc2nc3ccc(C)cc3s2)ccc1OCc1c(C)noc1C	?	5.1%	?	3.0%	17.8µM*	17.8µM*
Cc1oc(-c2ccc(Cl)cc2)nc1CN1CCCC(C(=O)NCCc2ccccc2)C1 (stereo not drawn)	?	/	?	/	8.2µM*	5.8µM*
COc1ccc(CNC(=O)c2cc3c(s2)CN(Cc2ccccc2)C3)cc1	i	2.9%	?	7.4%	8.2%	-2.9%
CC[C@@H]1Cc2[nH]c(=O)[nH]c(=O)c2[C@H](c2ccc(Cl)cc2)O1	i	18.7%	?	7.2%	10.8%	-12.8%
Cc1cccc(-c2nc(CN3CCCC(C(=O)NCCc4ccc(Cl)cc4)C3)c(C)o2)c1 (stereo not drawn)	?	/	i	/	16.4µM*	8.2µM*
CCC(CC)c1nnc(NC(=O)CCS(=O)(=O)Cc2ccccc2)s1	i	?	i	-19.2%	?	14.6µM*
COc1ccc(CNC(=O)Cn2cccc2C(=O)c2ccccc2C)cc1	i	14.7%	i	0.0%	?	-15.7%
Cc1nn(Cc2ccc(Cl)cc2)c(C)c1NC(=O)CSc1n[nH]c(C)c1[N+](=O)[O-]	i	0.2%	i	6.6%	25.9µM*	20.6µM*
COc1ccc(-c2cc(C(=O)N3CCCC(C(F)(F)F)C3)c3ccccc3n2)cc1 (stereo not drawn)	i	5.3%	i	1.8%	?	?
CC(C)(C)OC(=O)NCCCCCNC(=O)c1nc[nH]c1C(=O)NCC(=O)OCc1ccccc1	i	-28.8%	?	-12.8%	?	14.6µM*
COc1ccc(-c2cccc([C@H]3[C@@H]4C=CC[C@@H](C)[C@@H]4C(=O)N3Cc3ccccc3)c2)cc1	?	?	i	?	23.1µM*	20.6µM*
COC(=O)c1ccc(NC(=O)CCc2c(C)nn(-c3ccc(N4CCCCC4)nn3)c2C)cc1	/	/	/	/	23.1µM*	?
COc1cc(-c2nc3ccccn3c2Nc2ccccc2C)ccc1O	i	/	i	/	?	?
CC1CCCCN1C(=O)c1ccc(OC2CCN(S(=O)(=O)N(C)C)CC2)cc1 (stereo not drawn)	i	-17.2%	23.1µM*	?	?	10.3µM*
SMILES	KB-3-1 tox	HT1080-NT tox	KB-V1 cytotox	HT1080 IDH1KD tx	TDP1 cell CPT	TDP1 cell noCPT
CCN(CC)S(=O)(=O)c1ccc2c(c1)c(=O)c(C(=O)N1CCN(c3cc(C)ccc3C)CC1)cn2C	i	/	i	/	-18.3%	?
O=C(NCc1ccc(Cl)cc1)c1cnc(N2CCCCC2)c2ccccc12	i	/	i	/	?	?
CC(=O)Nc1ccc(NC(=O)CSCc2ccccc2Cl)cc1	i	-0.6%	i	2.2%	2.5%	-24.7%
O=C(CSc1nc2ccccc2s1)N1CCCCC1	i	-11.7%	i	17.2%	-4.2%	-11.1%
CC(=O)N(C(C)=O)c1ncnc2c1c(-c1ccc(Cl)cc1)nn2C(C)(C)C	?	?	?	14.6µM*	?	18.4µM*
Cc1cccc(N(C(=O)CCC(=O)Nc2nccs2)C(C(=O)NC(C)(C)C)c2ccc(O)cc2)c1 (stereo not drawn)	i	-12.6%	i	-21.4%	-12.4%	-29.0%
C[C@@]12C(=O)N(Cc3ccco3)CC(=O)N1[C@H]1c3cc(Cl)ccc3OC[C@@H]1[C@@H]2c1ccccc1	i	-12.0%	i	-9.1%	?	?
CCOC(=O)c1ccc(N2C(=O)CC(SCC(=O)Nc3ccc(S(N)(=O)=O)cc3)C2=O)cc1 (stereo not drawn)	i	20.3%	?	20.2%	23.1µM*	?
Cc1ccc(N2CCN(S(=O)(=O)c3nnc(NC(=O)c4ccco4)s3)CC2)cc1	i	4.4%	i	2.2%	-2.0%	-14.4%
C(=N\n1cnnc1)/c1ccc2c(c1)OCO2	i	?	i	9.9%	4.5%	-0.6%
c1ccc(C[C@H]2CNCCN2CC2CCCCC2)cc1	i	-4.5%	i	-4.3%	?	16.4µM*
O=C(c1ccc(Cl)c(S(=O)(=O)N2CCc3ccccc32)c1)N1CCN(c2ccccc2O)CC1	i	-20.6%	18.4µM*	?	?	23.1µM*
NS(=O)(=O)c1ccc(NC(=O)COC(=O)C2CC(=O)N(Cc3ccccc3)C2)cc1 (stereo not drawn)	i	1.8%	?	20.5%	8.1%	-20.8%
O=C(NCC(c1cccnc1)N1CCOCC1)Nc1ccccc1 (stereo not drawn)	i	-0.4%	i	-1.2%	1.5%	-2.3%
COCCNC(=O)c1ccc2c(c1)ncn2-c1cccc(C)c1	?	?	?	?	16.4µM*	?
Nc1nc(-c2ccccc2)nn1S(=O)(=O)c1ccccc1	i	-12.3%	i	-4.1%	6.8%	-1.9%
